Laboratory results reported in PubChem BioAssay AID1053143 (Broad Institute, 2014).
In all, about 3,400 compounds went through this assay and about 120 (3.5%) were called active. How the calls were made is not given here. These entries were drawn from the full list. Results with a measured potency or affinity are listed apart.

Test: viability loss in HepG2 hepatoma cells – cell-based, ATP luminescence, cherry-pick, activator set 2, cytotoxicity control, dose response (AID 1053143)
Conditions: CellTiter-Glo ATP luminescence, 72 h; series mostly up to 26 µM; activity change, negative = cytotoxicity: at the top concentration

Structure (SMILES)	activity change, negative = cytotoxicity
Brc1ccccc1-c1nc2c3ccccc3ncn2n1	-16.9% (inactive)
Cc1nc2nc(-c3cccs3)cn2nc1C	-15.8% (inactive)
O=c1[nH]c2ccccc2nc1-c1cccs1	-22% (inactive)
COc1ccc(-c2ccc(SCC(=O)Nc3cc(C)on3)nn2)cc1OC	-11.4% (inactive)
Cc1ccc(C(=O)OCC(=O)c2ccccc2)cc1	3.4% (inactive)
Cc1nc(SCC(=O)c2cccs2)c2oc3ccccc3c2n1	-3.26% (inactive)
O=C(/C=C/c1ccco1)Nc1cccnc1	-4.29% (inactive)
COc1ccccc1/C=C/C(=O)Oc1cccc2cccnc12	-14.1% (inactive)
CCc1ccc(NC(=O)c2cccnc2)cc1	4.52% (inactive)
CS(=O)(=O)N1CCc2nc(-c3ccccc3)sc2C1	0.131% (inactive)
Cc1ccc(/C=N/NC(=O)c2ccco2)cc1	7.95% (inactive)
CCCC(=O)Nc1sc(C(=O)Nc2cccc(N)c2)c(C)c1C(=O)OC	-11.7% (inactive)
COc1ccc(NC(=O)c2c(NC(=O)CCC(=O)O)sc(-c3ccccc3)c2C)cc1	-7.68% (inactive)
O=C(Nc1ccccc1F)Nc1ccccc1F	15.9% [at 12 µM] (inactive)
Cc1ccc(CCC(=O)Nc2ccccc2F)s1	22.1% (inactive)
c1ccc(Cn2c(-c3ccco3)nc3nc4ccccc4nc32)cc1	-16.9% (inactive)
Cc1scc(C(=O)N/N=C/c2ccc(Cl)s2)c1C	-1.2% (inactive)
COc1ccc(-c2cn3cccc(C)c3n2)cc1Br	-4.83% (inactive)
C=CCSc1cc(C)nc2c(-c3ccccc3)cnn12	-26% (inactive)
O=c1c2ccccc2nc2c3ccccc3c(NCc3ccccn3)nn12	-3.53% [at 6 µM] (inactive)
Cc1cc(C)n(-c2cc(C(C)(C)C)nc3c(-c4ccccc4)cnn23)n1	-9.79% (inactive)
CC(C)(C)c1cc(NCCCn2ccnc2)n2ncc(-c3ccccc3)c2n1	-19.6% (inactive)
CN(C)c1ccc(C#Cc2ccc3cc(CCCO)oc(=O)c3c2)cc1	1.77% (inactive)
Cc1ccc(-n2nc3c(n2)/C(=N/O)CC/C3=N\O)cc1	-13.2% (inactive)
CCCCCC(=O)Nc1nc2ccccc2[nH]1	-10% (inactive)
Cc1ccc(-c2csc(NC(=O)c3cccc(C)c3)c2C(=O)O)cc1	-4.95% (inactive)

Structure (SMILES)	activity change, negative = cytotoxicity
N/C(=N\OC(=O)COc1ccccc1)c1ccccn1	-7.81% (inactive)
CCCCNc1c(-c2ccc(SC3CCCCC3)cc2)nc2ccccn12	-6.41% (inactive)
O=c1[nH]c(/C=C/c2ccc(Br)cc2)nc2ccccc12	-13.3% [at 12 µM] (inactive)
c1ccc([C@H]2CN3C(=N2)Sc2ccccc23)cc1	-21.7% [at 12 µM] (inactive)
O=C(NC1CCCCC1)c1cc(-c2cccs2)on1	-1.19% (inactive)
O=C(NC1CCCC1)c1cc(-c2ccc(Cl)cc2)on1	-11.1% (inactive)
COc1cc2nn(-c3ccccc3N)nc2cc1OC	-9.19% (inactive)
CCOC(=O)c1sc(NC(=O)Nc2ccc(Cl)cc2)nc1C	-4.05% [at 12 µM] (inactive)
CCOC(=O)c1sc(NC(=O)C2CCC2)cc1C	-22.4% (inactive)
Cc1ccc(NC(=O)c2sccc2C)nc1	-18% (inactive)
Cc1csc(NC(=O)Nc2cccc(Cl)c2)n1	-9.02% (inactive)
Cc1ccc(C(=O)/C=C/Nc2ccccc2C(N)=O)cc1	-20.8% (inactive)
Cn1cccc1C(=O)Nc1ccc(N2CCOCC2)cc1	-18.9% (inactive)
COc1cccc2nc3cc(C)c(C)cc3nc12	-12.1% (inactive)
CCCC1CCC(c2ccc(OCC)cc2)=CC1=O (stereo unspecified)	-5.38% (inactive)
Cc1ccc2nc(SCC(=O)c3ccc(O)cc3O)[nH]c2c1	-3.55% (inactive)
Fc1ccccc1COc1ccc(/C=N/n2cnnc2)cc1	-11% (inactive)
Fc1ccccc1Cn1nnc(-c2ccc3c(c2)OCO3)n1	-26.9% (inactive)
CCN1C(=O)S/C(=C\c2ccc(N3CCOCC3)cc2C)C1=O	21.6% (inactive)
O=C(Nc1nc2c(F)cccc2s1)c1ccco1	-9.02% (inactive)
Cn1c(=NC(=O)c2cnccn2)sc2ccccc21	-11.9% (inactive)
Cc1sc(NC(=O)C2CCCCC2)c(C#N)c1-c1ccccc1	-2.58% (inactive)
CCOc1ccc2oc(C(=O)Nc3nccs3)c(C)c2c1	-0.418% (inactive)
COc1ccc2oc(C(=O)Nc3ccccn3)c(C)c2c1	-22.9% (inactive)
COc1ccc(N=C2SC(CC(=O)Nc3ccccc3)C(=O)N2Cc2ccco2)cc1 (stereo unspecified)	-1.28% (inactive)
